Measured values as given in PubChem BioAssay AID588342 (National Center for Advancing Translational Sciences (NCATS), 2011).
Values joined by “and” are separate entries in the source; they are usually repeats but may differ in a detail not shown here. Identical values can stand only once. In all, about 360,000 compounds went through this assay and about 25,000 (6.9%) were called active. Where a call stands in place of a potency, no number is given. About 9% were inconclusive and are not listed. Calls follow the shape of the dose curve; as a rule, active = well fitted inhibition curve with a large enough effect; inconclusive = small, poorly fitted or top-dose-only effect; inactive = flat fitted curve, though single readings scatter. This excerpt belongs to a sample that is enriched for actives. The source holds several records for some structures; these can differ, active in one and inactive in another.
Also: nearly all actives have a fitted effect of over 55% in size.
Potency is read from the fitted curve at half-maximal effect.

The compounds below were run against Luciferin 4-monooxygenase (Photinus pyralis) (UniProt P08659) (assay: qHTS profiling assay for firefly luciferase inhibitor/activator using purifed enzyme and Km concentrations of substrates (counterscreen for miR-21 project)). Details: purified FLuc, luminescence inhibition; series mostly up to 57.5 µM.
Sequence of Luciferin 4-monooxygenase (Photinus pyralis) (P08659 whole entry, looked up): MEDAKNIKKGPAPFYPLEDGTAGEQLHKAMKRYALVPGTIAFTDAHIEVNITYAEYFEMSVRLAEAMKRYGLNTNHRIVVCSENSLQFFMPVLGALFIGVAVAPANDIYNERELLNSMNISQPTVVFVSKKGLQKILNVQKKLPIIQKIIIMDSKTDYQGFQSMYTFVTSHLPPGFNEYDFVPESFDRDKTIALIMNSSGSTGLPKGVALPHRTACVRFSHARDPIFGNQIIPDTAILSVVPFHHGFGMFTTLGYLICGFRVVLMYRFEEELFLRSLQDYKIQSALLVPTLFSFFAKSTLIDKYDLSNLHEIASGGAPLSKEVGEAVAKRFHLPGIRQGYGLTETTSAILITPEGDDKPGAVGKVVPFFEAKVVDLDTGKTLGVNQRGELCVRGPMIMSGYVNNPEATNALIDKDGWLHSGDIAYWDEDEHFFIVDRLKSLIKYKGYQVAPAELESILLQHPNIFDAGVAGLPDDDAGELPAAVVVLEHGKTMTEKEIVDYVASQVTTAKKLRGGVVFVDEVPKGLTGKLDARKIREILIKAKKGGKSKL
In short: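 Purified P. pyralis luciferase (10nM final) with 10uM D-luciferin and 10uM ATP (Km levels) in 50mM Tris acetate pH 7.5, 10mM Mg acetate, 0.01% Tween-20, 0.05% BSA; qHTS 6-point titration, ~60 µM downward; luminescence read.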
In the case of `C/C(=N\O)C1(C)N(O)C(C)(C)C(c2ccc(Br)cc2)=[N+]1[O-]` (stereo unspecified), the Potency is reported as “inactive”.
For `C=CCN(C(=O)Nc1ccc2c(c1)nc(C)n2C)c1ccccc1`, the Potency was 15.1 µM (active).
For `O=C(CCNC(=O)c1ccc(Br)cc1)NCC(c1ccco1)N1CCCCC1` (stereo unspecified), the Potency was “inactive”.
`Cc1oc(C)c2c(=O)cc(-c3ccc4c(c3)OCO4)cc(OC(=O)c3ccc(Cl)cc3)c12` was tested, and the Potency was “inactive”.
With `O=C1CC2(CCN(C(=O)COc3ccc(F)cc3)CC2)Oc2ccccc21` the Potency was “inactive”.
`CC(C)(C)C1CCc2c(sc3nc(SCC(N)=O)nc(N)c23)C1` (stereo unspecified) was tested, and the Potency was 4.78 µM (active).
With `O=C(Cn1c(COc2ccccc2)nc2ccccc21)Nc1cc(Cl)c(Cl)cc1Cl` the Potency was “inactive”.
With `O=[N+]([O-])c1ccc(C=Nc2ccc(Cl)cc2Cl)s1` the Potency was 2.13 µM (active).
With `c1ccc(-c2nnc(SCc3nc4ccccc4[nH]3)o2)cc1` the Potency was “inactive”.
`O=C(CC1CCCCC1)NCc1ccccc1` was tested, and the Potency was “inactive”.
With `COc1ccc(NC(=O)CSc2nc3ccccc3c(=O)n2C)cc1` the Potency was “inactive”.
`O=C(Nc1nnc(CCN2CCCCC2)s1)c1cccc(Cl)c1` was tested, and the Potency was “inactive”.
In the case of `Cc1cc(Br)ccc1SCC(=O)OCC(=O)NCc1ccc2c(c1)OCO2`, the Potency is reported as “inactive”.
With `CCc1nnc2c3ccccc3nc(N3CCN(c4ccc(C)cc4C)CC3)n12` the Potency was “inactive”.
With `Cc1cccc(NC(=O)COc2ccccc2C)n1` the Potency was 13.5 µM (active).
With `COc1cccc(C(=O)CC(=O)C(=O)Nc2ccc([N+](=O)[O-])cc2C)c1` the Potency was “inactive”.
In the case of `CCN(c1ccc(Cl)cc1)S(=O)(=O)c1nnc(NC(=O)c2ccco2)s1`, the Potency is reported as “inactive”.
For `COc1ccc(C(=O)N2CCN(c3ncccn3)CC2)cc1S(=O)(=O)N1CCOCC1`, the Potency was “inactive”.
With `CCOC(=O)C1=C(N)N2C(=O)C(C)SC2=C(C(=O)OCC)C1c1cc(OC)c(OC)c(OC)c1` (stereo unspecified) the Potency was “inactive”.
For `Cc1cccn2c(=O)c(C=O)c(Nc3ccc(S(N)(=O)=O)cc3)nc12`, the Potency was “inactive”.
In the case of `COc1ccc(C(=O)Nc2ccccc2C(=O)N/N=C/c2ccc(O)c(OC)c2)cc1`, the Potency is reported as 0.012 µM (active).
With `Cc1cc(C(=O)OCC(=O)Nc2ccccc2Cl)c(C)o1` the Potency was “inactive”.
In the case of `COc1ccc(OC)c(NC(=O)Cc2cccs2)c1`, the Potency is reported as “inactive”.
In the case of `CCCc1c(C(=O)O)cnn1-c1ccc(Cl)cc1`, the Potency is reported as “inactive”.
With `CCOC(=O)c1cnc2c(C)cc(Cl)cc2c1NCCc1ccc(OC)c(OC)c1` the Potency was “inactive”.
For `Cc1ccc2c(c1)N(C(=O)Nc1ccc(Br)cc1F)CCO2`, the Potency was “inactive”.
For `CCS(=O)(=O)c1ccc(O)c(NC(=O)COc2ccc(Cl)cc2)c1`, the Potency was 16.9 µM (active).
With `NC(=O)C1CCN(C(=O)c2cn(-c3ccccc3)nc2-c2cccnc2)CC1` the Potency was “inactive”.
For `CCOc1ccc(N(Cc2ccccc2)C(=O)c2nc(S(C)(=O)=O)ncc2Cl)cc1`, the Potency was “inactive”.
With `O=C(CN1CCCCCC1)Nc1ccc(Cl)cc1F` the Potency was “inactive”.
For `COc1ccc(-c2csc(NC3OC(=O)c4ccccc43)n2)cc1` (stereo unspecified), the Potency was 6.75 µM (active).
For `COc1ccc2[nH]c(=S)cc(C)c2c1`, the Potency was “inactive”.
In the case of `COC(=O)[C@]1(C)CCC[C@@]2(C)C3CC[C@]4(OC(C)=O)C[C@@]3(CCC21)CC4=NO` (stereo partly specified), the Potency is reported as “inactive”.
For `COc1ccc(Cn2ccc3nc(C)c(C(=O)Nc4ccc(C)c(F)c4)cc3c2=O)cc1`, the Potency was “inactive”.
For `CC(C)(C)Nc1nc(-c2ccccn2)nc2ccccc12`, the Potency was “inactive”.
In the case of `Cc1noc(NS(=O)(=O)c2ccc(NC(=O)c3oc4ccc(F)cc4c3C)cc2)c1C`, the Potency is reported as 15.1 µM (active).
With `COc1ccc(/C=N/N=C2/C(=O)Nc3ccccc32)cc1O` the Potency was 19 µM (active).
In the case of `Cc1cc(NC(=O)CN2CCCCC2C)nc2c1c(=O)oc1ccccc12` (stereo unspecified), the Potency is reported as “inactive”.
For `CC(C)C(C)NC(=O)COc1ncnc2ccccc12` (stereo unspecified), the Potency was “inactive”.
`CCNC(=O)c1cc2n(n1)CCCN(Cc1ccc(C)cc1)C2=O` was tested, and the Potency was “inactive”.
For `Cc1ccc(-n2cc3ccc([N+](=O)[O-])cc3n2)cc1`, the Potency was 0.953 µM (active).
With `Cc1cc(OCC(=O)NCC2(N(C)C)CCCCC2)cc(C)c1Cl` the Potency was “inactive”.
With `Cc1ccccc1NC(=O)CSc1nc2ccc(Nc3nc(N4CCOCC4)nc(N4CCOCC4)n3)cc2s1` the Potency was “inactive”.
With `Cc1cc(C(=O)OCC(=O)Nc2nccs2)c2ccccc2n1` the Potency was “inactive”.
In the case of `Cc1ccc(S(=O)(=O)NCCNC(C)c2ccc(Br)cc2)cc1` (stereo unspecified), the Potency is reported as “inactive”.
In the case of `COC(=O)Cn1cc(/C=C/[N+](=O)[O-])c2ccccc21`, the Potency is reported as “inactive”.
For `NS(=O)(=O)c1ccccc1NC(=O)c1c(O)c2ccccc2[nH]c1=O`, the Potency was 9.53 µM (active).
`CSc1ccccc1NC(=O)c1cnc2sc(C)cn2c1=O` was tested, and the Potency was 5.36 µM (active).
`O=C(Oc1ccc(-c2nc(-c3ccccn3)no2)cc1)c1ccccc1` was tested, and the Potency was 0.301 µM (active).
`COc1ccc(Oc2coc3cc(OC(=O)c4cncc(Br)c4)ccc3c2=O)cc1` was tested, and the Potency was “inactive”.
For `COc1ccc(C)cc1NC(=O)c1cc(-c2ccccc2)nc2c1cnn2C(C)C`, the Potency was “inactive”.
For `CN(C)c1nc(Nc2ccc(Cl)c(Cl)c2)nc(N(C)C)n1`, the Potency was “inactive”.
In the case of `Cc1cccc(NC(=O)CSc2nc3[nH]ncc3c(=O)[nH]2)c1`, the Potency is reported as “inactive”.
In the case of `Cc1cccc(NC(=O)CN(c2ccc(C(C)C)cc2)S(=O)(=O)c2c(C)nn(C)c2C)c1C`, the Potency is reported as “inactive”.
For `COc1ccc(NC(C)=O)cc1NC(=O)CN1CCN(c2ccc(F)cc2)CC1`, the Potency was “inactive”.
In the case of `O=C(Nc1cccc(Cl)c1)OCc1ccccn1`, the Potency is reported as 26.9 µM (active).
With `COc1ccccc1-c1nnc(SCC(=O)N2CC(C)CC(C)C2)o1` (stereo unspecified) the Potency was “inactive”.
In the case of `Cc1ccc(NC(=O)C(=O)NCc2ccc(/C=N/NC(=O)c3c(C)nc4cc(C)ccn34)o2)cc1`, the Potency is reported as 2.13 µM (active).
`COc1ccc(C2=NC(c3ccncc3)=Nc3ccc(Br)cc3N2)cc1` was tested, and the Potency was “inactive”.
With `COc1ccc(C(=S)Nc2ccccc2)cc1` the Potency was 13.5 µM (active).
With `Cc1ccccc1N/N=C/c1ccc(N2CCOCC2)cc1` the Potency was 10.7 µM (active).
With `O=C(NC1CCCCCC1)C1CCN(C(=O)c2ccc(Cl)cc2)CC1` the Potency was “inactive”.
`Cc1cccc(N2CCN(S(=O)(=O)c3ccc4[nH]c5c(c4c3)CCCCC5)CC2)c1C` was tested, and the Potency was “inactive”.
In the case of `O=C(O)c1ccc2c(=O)n3c(nc2c1)/C(=C/c1ccc(Cl)c([N+](=O)[O-])c1)CC3`, the Potency is reported as “inactive”.
`CCOc1ccc(CCNC(=O)c2c(C)oc3ncn(C)c(=O)c23)cc1` was tested, and the Potency was “inactive”.
In the case of `CN1C(=O)c2ccccc2Sc2ccc(NC(=O)Cc3ccc(Cl)cc3)cc21`, the Potency is reported as “inactive”.
`CCOc1cccc(NC(=O)Cn2nc(-c3ccc4c(c3)OCCO4)ccc2=O)c1` was tested, and the Potency was “inactive”.
With `O=C(CCNS(=O)(=O)c1ccccc1C(F)(F)F)Nc1ccncc1` the Potency was “inactive”.
With `O=C(/C=C(O)/C=C/c1ccc(O)cc1)/C=C/c1ccc(O)cc1` the Potency was “inactive”.
For `CC(C)c1ccc(NC(=O)c2cc(S(=O)(=O)N3CCc4ccccc4C3)ccc2F)cc1`, the Potency was “inactive”.
In the case of `O=C(c1ccccc1)N1CCN(c2ccc([N+](=O)[O-])c(NCc3ccco3)c2)CC1`, the Potency is reported as “inactive”.
`Oc1ccc(-c2nncn2-c2ccccc2)cc1` was tested, and the Potency was “inactive”.
In the case of `COc1ccc(NS(=O)(=O)c2cc(NC(=O)COc3ccccc3F)ccc2OC)cc1`, the Potency is reported as “inactive”.
With `Cc1ccc(-c2nnc(SCC(=O)NCc3ccccc3)nc2-c2ccc(C)cc2)cc1` the Potency was “inactive”.
With `CCc1ccc(CNC(=O)c2cc3cc4ccc(OC)cc4nc3o2)cc1` the Potency was “inactive”.
For `CCCOc1ccccc1-c1nc(SCCC(=O)O)n[nH]1`, the Potency was “inactive”.
`Cc1csc(NC(=O)C2CCN(S(=O)(=O)c3ccccc3)CC2)n1` was tested, and the Potency was “inactive”.
With `CCOC(=O)c1cccnc1NC(=O)c1ccncc1` the Potency was “inactive”.
`O=C(Nc1ccncc1)c1ccccc1[N+](=O)[O-]` was tested, and the Potency was “inactive”.
With `CCCCOc1ccc(NC(=O)c2cc3c(n(-c4ccc(Cl)cc4)c2=O)CCCC3=O)cc1` the Potency was “inactive”.
In the case of `COc1ccc(NC(=O)CN(C)C(=O)c2n[nH]c3ccccc23)cc1`, the Potency is reported as 23.9 µM (active).
In the case of `CC[C@]1(c2ccccc2OC)C(=O)N(C(=O)OC)N1C(=O)OC`, the Potency is reported as “inactive”.
In the case of `Cc1ccc(OCC(=O)Nc2ccc(-c3nc4ncccc4o3)cc2)cc1`, the activity change, negative = inhibition is reported as -2.22% [at 2.3 µM] (inactive).
For `CCOc1ccc(CNC(=O)c2cc(=O)[nH]c3ccc(S(=O)(=O)N4CCCCC4)cc23)cc1`, the Potency was “inactive”.
For `O=C(Cc1ccccc1)N/N=C/c1ccc(Cl)cc1Cl`, the Potency was “inactive”.
`CCCCC/C=C/C1=CC(=O)C[C@H](c2ccc(Cl)cc2)C1` was tested, and the Potency was “inactive”.
In the case of `CCc1ccc(NC(=O)N2CCN(C(=O)c3nsc4ccccc34)CC2)cc1`, the Potency is reported as “inactive”.
`O=C1Cc2cc(S(=O)(=O)Nc3ccc(OC(F)(F)F)cc3)cc3c2N1CCC3` was tested, and the Potency was “inactive”.
In the case of `Nc1ccc(-c2nnc(-c3ccc(-c4ccccc4)cc3)o2)cc1`, the Potency is reported as 2.69 µM (active).
In the case of `CCc1ccccc1NC(=O)N1CCN(C(=O)c2nsc3ccccc23)CC1`, the Potency is reported as “inactive”.
`CCn1c(SCc2ccccc2)nc2c(c1=O)SCC2` was tested, and the Potency was “inactive”.
In the case of `COc1ccc(/C(C)=N\NC(=O)c2ccc(-c3ccccc3)cc2)c(F)c1`, the Potency is reported as “inactive”.
`Cc1nnc(NCc2ccccc2)c2c1nnn2Cc1ccc(F)cc1` was tested, and the Potency was “inactive”.
In the case of `CCC(=O)N1CCc2cc(Br)cc(S(=O)(=O)CCC(=O)NCCc3ccc(OC)c(OC)c3)c21`, the Potency is reported as “inactive”.
`Cc1c(C(=O)N/N=C/c2ccccc2)[nH]c2c([N+](=O)[O-])cccc12` was tested, and the Potency was “inactive”.
For `O=C(Nc1cccc2cccnc12)c1cccc2c(Br)cccc12`, the Potency was “inactive”.
With `COc1cccc(N(CC(=O)NC2CCCC2)C(=O)CCCC(=O)Nc2ccccn2)c1` the Potency was “inactive”.
In the case of `COc1cc(CN(C(=O)c2ccccc2Br)c2ccccn2)cc(OC)c1OC`, the Potency is reported as “inactive”.
For `CCOc1ccc(NC(=O)COc2ccc(C(=O)N3CCC(C(N)=O)CC3)cc2OC)cc1`, the Potency was “inactive”.
`Cc1cccc(-n2nc3c(c2NC(=O)c2cc4ccccc4o2)CS(=O)(=O)C3)c1` was tested, and the Potency was “inactive”.
`COC(=O)c1ccc(CSc2nc3cc(Cl)ccc3o2)cc1` was tested, and the Potency was “inactive”.
In the case of `COc1cc(/C=C(/NC(=O)c2ccccc2)C(=O)Nc2cccc(O)c2)c([N+](=O)[O-])cc1OC`, the Potency is reported as “inactive”.
`CC(C)(C)OC(=O)N1CCC(c2c(C(=O)Nc3ccc4c(c3)OCO4)cnn2-c2ccccc2)CC1` was tested, and the Potency was “inactive”.
With `CN(Cc1ccco1)S(=O)(=O)c1nnc(NC(=O)c2ccccc2)s1` the Potency was “inactive and 23.9 µM (active)”.
For `COc1ccc(-c2cc(-c3nc(-c4cc(OC)c(OC)c(OC)c4)no3)[nH]n2)c(OC)c1`, the Potency was “inactive”.
`Cc1c(NC(=O)c2cc(=O)c3ccccc3o2)c(=O)n(-c2ccccc2)n1C` was tested, and the Potency was “inactive”.
